Data on 20 compounds can be found in PubChem BioAssay.

For orientation: inhibition means the change of the read-out against control, counted positive when it falls.

Test [1] in a line: antimalarial activity against Dd2 strain (AID 2302;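 active = growth inhibition above 50% at the single 2 µM test dose, taken to imply half-maximal potency below 2 µM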;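 note: 0% = DMSO untreated growth and 100% = chloroquine plus artemisinin killed control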). Conditions: P. falciparum Dd2 in RBCs, LDH growth readout, 72 h; at 2 µM; active compounds read high.
Test [2] in a line: human hepatoma cell viability loss – ATP luminescence, cytotoxicity control for P. falciparum antimalarial project, primary screen (AID 2303;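 active = inhibition above 50%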;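 note: 0% = DMSO wells and 100% = digitonin-killed cells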). Particulars: HepG2 viability, 24-48 h, at 10 µM, active compounds read high.
The target in test [3] is L-lactate dehydrogenase (Plasmodium falciparum (isolate CDC / Honduras)) (UniProt Q27743). Description: PfLDH activity inhibition – cell lysate, 3D7 strain, counter-screen for P. falciparum growth inhibition project (AID 2304).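 Note: 0% = vehicle and 100% = reference inhibitor.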 Conditions: P. falciparum 3D7 crude extract, LDH APAD/NBT absorbance; at 2 µM; active compounds read high. (In general: A counterscreen serves to expose hits that act by an unwanted route or on another target.)

A short description of test [4]: inhibition of 3D7 malaria parasite growth – strain 3D7 (AID 2306).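 Note: 0% = DMSO wells and 100% = chloroquine plus artemisinin control wells.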 Particulars: P. falciparum 3D7 erythrocytic growth, LDH absorbance, 72 h; at 2 µM; active compounds read high.
Test [5] addresses Calcium-dependent protein kinase 1 (Plasmodium falciparum (isolate 3D7)) (UniProt P62344). Description: PfCDPK1 kinase inhibitors, biochemical, TCAMS library (AID 1159585; cut-off not given, nearly all actives have IC50 up to about 0.98 µM;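 note: inhibitors leave more ATP so luminescence rises with inhibition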). Particulars: recombinant PfCDPK1, Kinase-Glo ATP depletion luminescence. (Kinase-Glo measures the ATP left after a reaction by luminescence.)
Test [6] concerns the target Plasmodium falciparum protein kinase 6 (PK6, PF3D7_1337100) (UniProt Q8IDW1). The experiment in a line: PfPK6 kinase inhibitors, biochemical, TCAMS library (AID 1159586). Conditions: recombinant PfPK6, Kinase-Glo ATP depletion luminescence.
The target in test [7] is Protein kinase 7 (PK7), Plasmodium falciparum 3D7 (PF3D7_0213400) (UniProt Q7YTF7). The experiment in a line: inhibition of Plasmodium PK7 catalytic activity – biochemical, TCAMS antimalarial set, Kinase-Glo luminescence (AID 1159587). Conditions: recombinant PfPK7, Kinase-Glo ATP depletion luminescence.
The target of test [8] is Calcium-dependent protein kinase 4 (Plasmodium falciparum (isolate 3D7)) (UniProt Q8IBS5). The experiment in a line: PfCDPK4 kinase inhibitors, biochemical, TCAMS library (AID 1159588; cut-off not given, nearly all actives have IC50 up to about 0.91 µM). Particulars: recombinant PfCDPK4, Kinase-Glo ATP depletion luminescence.

SMILES strings stand for the structures. Unmarked numbers belong to inactive results. For some of these results: Measured potencies and affinities stand elsewhere. Calls of active or inactive are those of the source. Unless noted, the rule behind the calls is not given here.

Chain of Plasmodium falciparum protein kinase 6 (PK6, PF3D7_1337100) (Q8IDW1 1-305): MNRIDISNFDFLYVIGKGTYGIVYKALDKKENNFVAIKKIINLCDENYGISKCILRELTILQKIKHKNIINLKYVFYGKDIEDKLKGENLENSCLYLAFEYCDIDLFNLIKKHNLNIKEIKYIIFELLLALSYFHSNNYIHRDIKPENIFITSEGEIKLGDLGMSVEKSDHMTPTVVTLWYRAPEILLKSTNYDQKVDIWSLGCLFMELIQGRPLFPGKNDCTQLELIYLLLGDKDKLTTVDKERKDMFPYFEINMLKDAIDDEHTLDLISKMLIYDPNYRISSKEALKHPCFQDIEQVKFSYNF
Chain of Calcium-dependent protein kinase 1 (Plasmodium falciparum (isolate 3D7)) (P62344 whole entry, looked up): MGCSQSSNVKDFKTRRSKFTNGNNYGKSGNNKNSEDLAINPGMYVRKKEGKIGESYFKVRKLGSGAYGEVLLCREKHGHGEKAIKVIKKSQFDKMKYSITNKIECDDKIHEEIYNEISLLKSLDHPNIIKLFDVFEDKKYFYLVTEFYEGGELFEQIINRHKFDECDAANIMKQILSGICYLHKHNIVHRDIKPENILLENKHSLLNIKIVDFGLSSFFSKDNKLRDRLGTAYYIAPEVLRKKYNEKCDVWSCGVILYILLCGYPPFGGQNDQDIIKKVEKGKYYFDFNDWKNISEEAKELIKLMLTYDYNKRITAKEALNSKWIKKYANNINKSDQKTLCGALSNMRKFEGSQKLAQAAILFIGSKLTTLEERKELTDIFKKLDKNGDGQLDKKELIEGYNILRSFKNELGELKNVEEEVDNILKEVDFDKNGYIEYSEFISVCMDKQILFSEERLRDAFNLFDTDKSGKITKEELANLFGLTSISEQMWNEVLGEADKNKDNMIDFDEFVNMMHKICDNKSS
Chain of L-lactate dehydrogenase (Plasmodium falciparum (isolate CDC / Honduras)) (Q27743 whole entry, looked up): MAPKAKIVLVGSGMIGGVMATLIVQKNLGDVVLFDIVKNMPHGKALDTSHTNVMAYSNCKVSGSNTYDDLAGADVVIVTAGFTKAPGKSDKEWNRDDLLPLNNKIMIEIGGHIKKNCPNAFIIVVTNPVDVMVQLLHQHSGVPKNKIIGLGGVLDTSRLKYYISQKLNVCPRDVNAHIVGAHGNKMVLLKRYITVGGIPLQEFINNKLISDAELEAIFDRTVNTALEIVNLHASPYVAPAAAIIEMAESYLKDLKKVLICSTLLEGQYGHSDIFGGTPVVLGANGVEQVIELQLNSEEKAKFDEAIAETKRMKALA
Chain of Protein kinase 7 (PK7), Plasmodium falciparum 3D7 (PF3D7_0213400) (Q7YTF7 1-343): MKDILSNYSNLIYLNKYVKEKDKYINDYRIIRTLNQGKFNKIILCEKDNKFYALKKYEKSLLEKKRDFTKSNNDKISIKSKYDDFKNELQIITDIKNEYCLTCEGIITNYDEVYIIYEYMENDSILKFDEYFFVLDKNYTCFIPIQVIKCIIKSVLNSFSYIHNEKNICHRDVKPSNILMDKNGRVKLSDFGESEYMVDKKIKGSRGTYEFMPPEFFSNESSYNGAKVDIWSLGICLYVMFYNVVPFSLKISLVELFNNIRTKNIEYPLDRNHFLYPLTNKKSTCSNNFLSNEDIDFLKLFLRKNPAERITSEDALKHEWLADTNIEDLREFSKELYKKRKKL
Chain of Calcium-dependent protein kinase 4 (Plasmodium falciparum (isolate 3D7)) (Q8IBS5 whole entry, looked up): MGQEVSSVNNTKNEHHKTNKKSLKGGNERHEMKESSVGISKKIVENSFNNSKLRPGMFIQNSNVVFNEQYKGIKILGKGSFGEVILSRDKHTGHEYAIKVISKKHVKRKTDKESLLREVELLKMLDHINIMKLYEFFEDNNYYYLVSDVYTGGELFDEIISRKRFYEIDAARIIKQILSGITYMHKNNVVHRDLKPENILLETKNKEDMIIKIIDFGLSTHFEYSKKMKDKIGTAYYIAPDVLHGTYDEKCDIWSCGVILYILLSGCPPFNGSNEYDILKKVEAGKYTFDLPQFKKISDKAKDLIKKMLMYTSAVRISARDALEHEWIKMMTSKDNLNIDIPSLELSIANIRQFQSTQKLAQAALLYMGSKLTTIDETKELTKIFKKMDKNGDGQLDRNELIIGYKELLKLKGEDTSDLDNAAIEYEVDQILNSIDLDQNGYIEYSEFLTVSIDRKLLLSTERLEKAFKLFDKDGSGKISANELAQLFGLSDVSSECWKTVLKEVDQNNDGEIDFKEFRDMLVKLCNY

With `CC1CN(Cc2ccc(-c3ccc(-c4nc5ccccc5[nH]4)cc3)cc2)CC(C)O1` (stereo not given), the growth inhibition in test [1] is 96% (active); in test [4], 98% (active). In addition, the inhibition in test [2] is 48%; in test [3] it was 3%. The result in test [5], in test [6], in test [7] and in test [8] was inactive.

For the compound `CC(C)C1=CC(=NOS(=O)(=O)c2ccccc2)C=C(C(C)C)C1=O`, the growth inhibition in test [1] was 74% (active); in test [4] it was 92% (active). In addition, the inhibition is 23% in test [2] and -3% in test [3]. Also, the result in test [5], in test [6], in test [7] and in test [8] was inactive.

`CCN(CC)CCN(Cc1ccc(-c2ccc(C(F)(F)F)cc2)cc1)C(=O)Cn1c(CCc2cccc(F)c2F)c(C)c(=O)c2ccccc21`: the results for the growth inhibition in test [1] and in test [4] were 52% (active) and 87% (active), respectively. The inhibition in test [2] is 61% (active); in test [3], 3%. Moreover, the outcome in test [5], in test [6], in test [7] and in test [8] was inactive.

Regarding `O=C(Nc1ccc(-c2ccccc2)cc1)Nc1cccc(OCCN2CCCC2)c1`, the growth inhibition in test [1] is 14%; in test [4] it was 94% (active). Also, the results for the inhibition in test [2] and in test [3] were 11% and -2%, respectively. Moreover, the result in test [5], in test [6], in test [7] and in test [8] was inactive.

For the compound `Cc1cc(N(C)C2CCN(CC3CCCCC3)C2)nc(Nc2ccc(Br)cc2)n1` (stereo not given), the growth inhibition in test [1] was 38%; in test [4], 98% (active). For the same compound, the values for the inhibition in test [2] and in test [3] were 14% and -1%, respectively. Moreover, the outcome in test [5], in test [6], in test [7] and in test [8] was inactive.

Regarding `NS(=O)(=O)NCCCN1CCN(c2ccccc2)CC1`, the growth inhibition in test [1] is 73% (active); in test [4] it was 90% (active). Further, the inhibition in test [2] was 2%; in test [3] it was -2%. Besides, the outcome in test [5], in test [6], in test [7] and in test [8] was inactive.

Consider `Nc1c(Cl)cc(C(O)CNCCCCCCOCCc2ccc(CO)s2)cc1Cl` (stereo not given), for which the figures for the growth inhibition in test [1] and in test [4] were 71% (active) and 86% (active), respectively. The inhibition in test [2] is 1%; in test [3], -2%. In addition, the outcome in test [5], in test [6], in test [7] and in test [8] was inactive.

Take `CCCC(=O)c1cnc2c(Oc3cc(Cl)ncn3)cccc2c1Nc1ccccc1C`: the growth inhibition in test [1] was 85% (active); in test [4], 99% (active). Further, the inhibition in test [2] and in test [3] was 6% each time. In addition, the result in test [5], in test [6], in test [7] and in test [8] was inactive.

For the compound `CN1CCN(CCCN(Cc2ccc(-c3ccc(CNCc4ccc5c(c4)OCO5)cc3)cc2)C(=O)Nc2ccccc2)CC1`, the growth inhibition was 77% (active) in test [1] and 94% (active) in test [4]. In addition, the inhibition in test [2] is 36%; in test [3], -3%. The outcome in test [5], in test [6], in test [7] and in test [8] was inactive.

Take `COc1cc(CN2CCC(C(=O)Nc3ccc(-c4cccc(C)c4)cc3)CC2)ccc1O`: the growth inhibition in test [1] was 85% (active); in test [4] it was 100% (active). Moreover, the inhibition is 25% in test [2] and 3% in test [3]. Moreover, the result in test [5], in test [6], in test [7] and in test [8] was inactive.

Consider `COc1ccc(N2CCN(CCCNC(=O)c3ccc(NC(=O)c4cc(Cl)cc(Cl)c4)cc3)CC2)c(OC)c1`, for which the growth inhibition in test [1] was 79% (active); in test [4], 101% (active). Also, the figures for the inhibition in test [2] and in test [3] were 21% and -4%, respectively. Besides, the outcome in test [5], in test [6], in test [7] and in test [8] was inactive.

In the case of `O=C(NOCCCCOc1ccc(Cl)c(Cl)c1)c1ccccc1`, the growth inhibition in test [1] is 1%; in test [4], 98% (active). The inhibition in test [2] was 2%; in test [3] it was 3%. In addition, the result in test [5], in test [6], in test [7] and in test [8] was inactive.

As to `CNC(=O)Cc1ccc(C(=O)Nc2cccc(-c3cccc(-c4nc5ccc(C(F)(F)F)cc5[nH]4)c3)c2)cc1`, the growth inhibition is 37% in test [1] and 95% (active) in test [4]. The inhibition was 40% in test [2] and 5% in test [3]. The result in test [5], in test [6], in test [7] and in test [8] was inactive.

Take `COC(=O)c1ccc2nc(-c3ccc(/C=C/C(=O)NC4CCN(Cc5ccccc5)CC4)cc3)[nH]c2c1`: the growth inhibition in test [1] was 88% (active); in test [4], 100% (active). For the same compound, the inhibition in test [2] is 12%; in test [3], -5%. Moreover, the result in test [5], in test [6], in test [7] and in test [8] was inactive.

With `CC(C)(C)c1cc(C(=O)N2CCN(c3ncnc4ccsc34)CC2)n(Cc2ccccc2)n1`, the growth inhibition is 83% (active) in test [1] and 95% (active) in test [4]. In addition, the values for the inhibition in test [2] and in test [3] were 2% and -8%, respectively. The outcome in test [5], in test [6], in test [7] and in test [8] was inactive.

With `CN1CCN(CCCN(Cc2cccc(-c3ccc(CNCc4ccc5c(c4)OCO5)cc3)c2)C(=O)CCC2CCCC2)CC1`, the growth inhibition in test [1] is 84% (active); in test [4], 98% (active). Further, the values for the inhibition in test [2] and in test [3] were 91% (active) and -6%, respectively. Also, the outcome in test [5], in test [6], in test [7] and in test [8] was inactive.

With `N#Cc1cncc(-c2nc3c(N4CCC(Cc5ccccc5)CC4)cccc3n2CCNCc2ccccc2)c1`, the growth inhibition in test [1] and in test [4] was 99% (active) each time. Also, the inhibition in test [2] is 2%; in test [3], -1%. The outcome in test [5], in test [6], in test [7] and in test [8] was inactive.

For `CN(Cc1cccc(O)c1)C1CCN(c2cc(NC(=O)c3cccc(F)c3)ccn2)CC1`, the results for the growth inhibition in test [1] and in test [4] were 37% and 98% (active), respectively. In addition, the inhibition is -2% in test [2] and 0% in test [3]. Further, the outcome in test [5], in test [6], in test [7] and in test [8] was inactive.

Consider `CCCCC(NCC)c1ccc(OCCOc2ccc(C(CCCC)NCC)cc2)cc1` (stereo not given), for which the growth inhibition is 99% (active) in test [1] and 101% (active) in test [4]. In addition, the inhibition in test [2] was 100% (active); in test [3] it was 3%. In addition, the outcome in test [5], in test [6], in test [7] and in test [8] was inactive.

For the compound `N#Cc1ccc2c(c1)CCN(CCCn1c(-c3ccc4ccccc4c3)nc3ccncc31)CC2`, the results for the growth inhibition in test [1] and in test [4] were 97% (active) and 102% (active), respectively. Besides, the inhibition in test [2] was 38%; in test [3] it was 4%. Moreover, the outcome in test [5], in test [6], in test [7] and in test [8] was inactive.
